In PubChem BioAssay AID1012 (Sanford-Burnham Center for Chemical Genomics, 2008):
The campaign covered roughly 200,000 compounds. About 520 (0.26%) were called active. Shown is part of a subset that was picked to be rich in actives. Unmarked numbers belong to inactive results.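 How the source made its calls: active means tissue-nonspecific alkaline phosphatase inhibition above about 50% at 20 µM in the single-dose screen (limit read from the data); inactive means the rest.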

biological target: Alkaline phosphatase, tissue-nonspecific isozyme (Homo sapiens) (UniProt P05186); assay: human TNAP enzyme inhibitors, primary screen, biochemical, luminescent, no phosphate acceptor, uHTS (AID 1012); conditions: purified TNAP, CDP-star luminescence, 30 min; at 20 µM; hits give high values;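 further: 0% = DMSO negative control and 100% = EDTA positive control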
Sequence (P05186 whole entry, looked up): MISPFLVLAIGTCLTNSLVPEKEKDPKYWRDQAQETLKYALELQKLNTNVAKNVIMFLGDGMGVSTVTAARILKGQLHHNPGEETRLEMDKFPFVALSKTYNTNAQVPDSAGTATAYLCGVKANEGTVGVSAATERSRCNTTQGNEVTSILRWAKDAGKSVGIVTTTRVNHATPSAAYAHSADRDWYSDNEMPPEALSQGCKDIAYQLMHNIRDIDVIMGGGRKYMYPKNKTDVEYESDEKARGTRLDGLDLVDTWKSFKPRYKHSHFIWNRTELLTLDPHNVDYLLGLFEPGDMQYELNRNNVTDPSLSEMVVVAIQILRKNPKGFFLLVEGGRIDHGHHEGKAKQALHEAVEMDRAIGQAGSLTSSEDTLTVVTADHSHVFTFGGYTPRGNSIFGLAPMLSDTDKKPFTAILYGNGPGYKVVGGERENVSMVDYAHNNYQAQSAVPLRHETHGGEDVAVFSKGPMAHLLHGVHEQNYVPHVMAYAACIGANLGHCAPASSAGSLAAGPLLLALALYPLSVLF

Compound	inhibition
O=C(Cc1ccccc1)Nc1cccc(C(=O)N/N=C/c2ccco2)c1	-4.3%
COc1ccc(C/C(N)=N/OC(=O)c2ccco2)cc1OC	-7.5%
COc1ccccc1Oc1nc(-c2cccnc2)nc2ccccc12	-4.1%
CCS(=O)(=O)n1nc(-c2ccc(OC)cc2)nc1SC	66% (active)
C/C(CC(=O)N1CCN(C=O)CC1)=N\NC(=O)c1ccc(Br)cc1	0.3%
CCOc1cc(/C=C(/C#N)c2ccc(Cl)cc2)cc(Cl)c1OCC(=O)O	-8.1%
NS(=O)(=O)c1ccc(NC(=S)NC(=O)c2cccnc2)cc1	-3.6%
CC(C)OC(=O)Cn1nc(C(F)(F)F)c2c1CCCC2	0.5%
O=C(Nc1ccccc1C(=O)N1CCOCC1)c1ccc(CSc2ccccc2)cc1	-8.4%
CC(NC(=O)C(=O)NN=C1CCC(C(C)(C)C)CC1)c1ccccc1 (stereo not drawn)	-15%
CCOC(=O)C1=C(C)Nc2nc3ccccc3n2C1c1cccs1 (stereo not drawn)	57.2% (active)
C#CCOCCOCCOCCNc1nc(N2CCN(C(=O)[C@H](CCC(=O)O)n3cc(C(N)CO)nn3)CC2)nc(N2CCN(C(=O)[C@H](Cc3ccc(O)cc3)n3cc(C(N)[C@H](C)CC)nn3)CC2)n1 (stereo partly drawn)	-7.8%
S=c1[nH]nc(-c2ccco2)n1/N=C/c1ccc(Br)s1	58.4% (active)
O=C(NNC(=S)NC1CCCCC1)c1ccccc1Cl	-122%
N=c1c2c3c(sc2ncn1N)CCCC3	-4.9%
COc1ccc(Cc2n[nH]c(=S)n2NC(=O)Nc2ccc(C)cc2)cc1	-16.9%
COc1ccc(-c2cc(C3CCN(c4ncccc4[N+](=O)[O-])CC3)[nH]n2)cc1	59.7% (active)
CCOC(=O)c1cc2c(=O)[nH]c(C(Cl)(Cl)Cl)nc2o1	-11%
Cc1cc(NC(=O)CN2C(=O)NC(C)(CCc3ccccc3)C2=O)no1 (stereo not drawn)	-3%
CCOC(=O)C1(CCOC)CCN(Cc2ccc(C(=O)OC)cc2)CC1	-7%
COC(=O)[C@H]1Cc2cnoc2C[C@]1(C)C(=O)O	-8%

Compound	inhibition
O=C(/C=C/c1ccc(F)cc1)Nc1cccc(S(=O)(=O)Nc2cccc(C(F)(F)F)c2)c1	-9.4%
COc1ccc(-c2noc(CN(C)S(=O)(=O)c3ccc(C)cc3)n2)cc1	-8.5%
CC(C)C(=O)Nc1ccc2c3c(cccc13)CC2	-18%
NS(=O)(=O)c1ccc(CNC(=O)c2ccc(Cl)cc2[N+](=O)[O-])cc1	-22.8%
CC(C)Oc1ccc(CC(=O)NNC(=S)Nc2ccc(Br)cc2)cc1	-117%
COCCCN(C(=S)Nc1c(C)cc(C)cc1C)C(C)c1ccncc1 (stereo not drawn)	-17.6%
COCCNC(=O)c1ccccc1NS(=O)(=O)c1ccc(C)c([N+](=O)[O-])c1	-7.3%
CCOCCCN(C(=O)Cn1nnc(-c2ccc(OC)c(OC)c2)n1)C(CC)C(=O)NC1CCCC1 (stereo not drawn)	-11.1%
CC1=CC2=NC(=O)CC(C)(C(=O)N(CC(=O)NC(C)(C)C)Cc3ccccc3)N2C=C1 (stereo not drawn)	-13%
Cc1ccc(NC(=O)COC(=O)CCc2nc3ccccc3n2-c2ccccc2)c(C)c1	-12.9%
CN(CCc1cn[nH]c1)C(=O)CC1C(=O)NCCN1Cc1cccc(Oc2ccccc2)c1 (stereo not drawn)	-9.2%
COc1ccc(Cn2c(-c3ccc(Cl)cc3)c[n+]3ccccc23)cc1	-2.5%
Cc1ccc(C(=O)OC2CCCN(C)C2)cc1 (stereo not drawn)	-10.2%
COc1ccccc1Cn1c(C)nnc1-c1cnn(C)c1N	-14%
O=C(CSc1nnc(C2CC2)n1Cc1ccccc1)Nc1cccnc1Cl	-1.5%
CCCc1[nH]nc2c1C(C1CC=CCC1)C(C#N)=C(N)O2 (stereo not drawn)	50.5% (active)
CC(C)NC(=O)NCCCCCCS(C)=O (stereo not drawn)	-6.1%
CCn1c(SCc2ccccc2)nc2c(c1=O)SCC2	-14%
Clc1ccc(-c2cc(C3CCNCC3)[nH]n2)c(Cl)c1	80.1% (active)
Cc1ccc(NC(=O)CN2CCCCC2)c2c1CC(C)(C)O2	-3%
COc1nc(N(C)C)nc(N2CC(=O)N(CCNS(=O)(=O)c3ccc(C)cc3)C2=N)n1	-3.4%

Compound	inhibition
CCOc1ccc(/C=N/NC(=O)C(C)Sc2ccccn2)cc1OCC (stereo not drawn)	-5.3%
CC1CCC(NC(=O)C2c3ccccc3C(=O)N2Cc2ccc3c(c2)OCO3)CC1 (stereo not drawn)	-16.3%
Cc1cs/c(=N\N=C\c2ccc(O)cc2)n1Cc1ccco1	-18.1%
COC(=O)/C(=C1\Oc2ccc(C(C)(C)C)cc2S1)C(F)(F)F	0.6%
CCOc1ccc(C(=O)NC2CCN(CC(=O)NCc3cccs3)CC2)cc1	-4.7%
COc1ccc(NC(=O)COC(=O)c2ccncc2)c(OC)c1	-9.8%
CN(C)C=NC(=O)c1cccn1-c1ncc(C(F)(F)F)cc1Cl	-14%
CC1=NN(c2ccccc2)C(=O)C1C(=O)c1ccc([N+](=O)[O-])cc1 (stereo not drawn)	-4.4%
CC1Cc2ccccc2N1C(=O)CSc1nnc(-c2ccc(S(=O)(=O)N3CCCC3)cc2)n1C (stereo not drawn)	-5.8%
O=S(=O)(NCCc1ccncc1)c1ccccc1	-12%
Cc1cc(C(=O)COc2ccccc2[N+](=O)[O-])c(C)n1-c1cccc(S(=O)(=O)N2CCOCC2)c1	-9.7%
O=C(Cn1c2[n+](c3ccc(C(F)(F)F)cc31)CCCCC2)Nc1c(F)cccc1F	-6.3%
CCCCNC(=O)N1CCN(S(C)(=O)=O)CC1	-6.4%
CCCOc1ccccc1-c1nc(SCCC(=O)O)n[nH]1	8.1%
C=CCn1c(CCNC(=O)c2cccs2)n[nH]c1=S	-3.9%
CCC(C(=O)Nc1ccc2c(c1)OCCO2)c1ccccc1 (stereo not drawn)	-22.2%
CCOc1ccc(/C=N/OCC(=O)NCc2cccs2)cc1	2.3%
O=C1CSC(c2ccccc2)N1c1nc(-c2ccc(Cl)cc2Cl)cs1 (stereo not drawn)	-10%
O=C(NCc1ccccc1)C1CCCN(S(=O)(=O)c2cccs2)C1 (stereo not drawn)	-5.5%
CC(Oc1ccccc1)C(=O)Nc1oc(-c2ccco2)c(-c2ccco2)c1C#N (stereo not drawn)	-18.5%
CN(C(=O)CSc1nncc2ccccc12)C1CCCCC1	-7.3%
